Assay outcomes as filed in PubChem.
EP2 antag – blocks the human prostaglandin E2 receptor EP2. C6 glioma cells expressing human EP2, cAMP TR-FRET; cells stimulated with saturating PGE2. P43116. actives 0.52% (n = 260,000). inhibition, % at 25 µM;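 active = percent inhibition above 40 after rounding to a whole number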;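 also: rat C6 glioma host cells with rolipram phosphodiesterase inhibitor present; the protocol text gives 20 µM as final concentration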
S1P4 antag – human S1P4 receptor antagonism. O95977. S1P4-expressing cells, antagonist mode, reporter read-out. inhibition, % at 4.98 µM. actives 0.26% (n = 220,000); in the data active = inhibition above about 29%
Target sequence (O95977 whole entry, looked up): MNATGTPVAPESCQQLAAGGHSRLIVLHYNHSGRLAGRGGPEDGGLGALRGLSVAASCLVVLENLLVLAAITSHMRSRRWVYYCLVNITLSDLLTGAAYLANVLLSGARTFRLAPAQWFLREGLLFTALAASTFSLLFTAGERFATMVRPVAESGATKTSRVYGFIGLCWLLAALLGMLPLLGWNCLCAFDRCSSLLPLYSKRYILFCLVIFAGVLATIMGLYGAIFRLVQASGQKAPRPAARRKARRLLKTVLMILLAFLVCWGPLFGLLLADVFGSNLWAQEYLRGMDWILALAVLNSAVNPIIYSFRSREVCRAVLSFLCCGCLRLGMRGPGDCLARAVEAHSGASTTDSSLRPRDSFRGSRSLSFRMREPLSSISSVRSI
EP2 modulator – modulates human prostaglandin E2 receptor EP2 signaling; EP2-expressing cells, cAMP HTRF FRET, PGE2 co-stimulation; actives 0.83% (n = 260,000); P43116; induction, % at 25 µM;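 active = compounds whose cAMP rise, as percent of the full-agonist control response, exceeds 60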;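 also: rat C6 glioma line stably carrying human EP2 under a CMV promoter; the protocol text gives 20 µM as final concentration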
S1P4 ag – agonists of human S1P4 receptor; O95977; S1P4-expressing cell line, agonist reporter assay; activation, % at 4.98 µM; actives 0.35% (n = 220,000); AID 1509; in the data active = activation above about 11%
S1P3 antagonist – S1P3 (human) receptor antagonism. Q99500. CHO S1P3 NFAT-BLA reporter, FRET fluorescence, antagonist mode. inhibition, % at 4.98 µM. actives 0.27% (n = 170,000). AID 485;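 active = inhibition above the plate cutoff, the mean inhibition of test wells on that plate plus 3 SD, cut at about 28% in these data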;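 also: cells challenged with S1P at its EC80 of 0.8 µM; blue over green emission ratio from cleaved BLA substrate after 4 h stimulation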
Target sequence (Q99500 whole entry, looked up): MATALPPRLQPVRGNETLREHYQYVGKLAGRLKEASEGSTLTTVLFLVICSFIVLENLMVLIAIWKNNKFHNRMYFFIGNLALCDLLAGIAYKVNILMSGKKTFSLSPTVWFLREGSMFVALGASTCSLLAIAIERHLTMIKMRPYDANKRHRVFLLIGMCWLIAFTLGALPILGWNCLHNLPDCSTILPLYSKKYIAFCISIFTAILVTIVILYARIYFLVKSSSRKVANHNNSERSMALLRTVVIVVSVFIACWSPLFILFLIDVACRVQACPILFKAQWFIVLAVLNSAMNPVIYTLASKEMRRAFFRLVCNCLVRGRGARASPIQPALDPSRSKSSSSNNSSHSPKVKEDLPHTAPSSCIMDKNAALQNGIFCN
Large screens that a line does not name were inactive; ! = a repeat was not active. In the library only some 1.9% were active in any assay of this set; here they are far more common.

Nc1ncnc2nc[nH]c12.Nc1ncnc2nc[nH]c12.[Cl][Pt]([Cl])([Cl])[Cl]	EP2 antag 46.6 (no result: S1P4 antag, S1P4 ag, S1P3 antagonist)
CCOC(=O)c1c(N)sc(=S)c2c1CCC2	EP2 antag 60.8 (no result: S1P3 antagonist)
COc1ccc(/C=C/c2c(-c3cccc(C)c3)oc3ccc(N4CCOCC4)cc23)cc1	EP2 antag 40.1 (no result: S1P4 antag, EP2 modulator, S1P4 ag, S1P3 antagonist)
Cc1cc(Cl)ccc1Nc1sc(C(=O)c2cc3cc(Cl)ccc3o2)c(N)c1C#N	EP2 antag 50.5 (no result: S1P4 antag, S1P4 ag, S1P3 antagonist)
Cc1cc(C(=O)CSc2nn3c(=O)c(C(C)(C)C)nnc3s2)c(C)n1-c1ccc(F)cc1	EP2 antag 44.3 (no result: S1P3 antagonist)
O=C(Nc1sc(NC(=O)c2cccs2)nc1-c1cccs1)c1ccccc1	EP2 modulator 60.8 (no result: S1P4 antag, S1P4 ag, S1P3 antagonist)
COc1cc(/C=N\Nc2nc3ccccc3[nH]2)cc(OC)c1OC	none (no result: S1P3 antagonist)
CCOC(=O)c1c(N)sc(N)c1C(=O)OCC	none
O=C(OCn1ncc(Cl)c(Cl)c1=O)c1ccc(F)cc1	none (no result: S1P3 antagonist)
O=C(Nc1ccccc1)C1=C(c2ccccc2)S(=O)(=O)CCS1(=O)=O	EP2 antag 45.9, S1P4 antag 32.3
CC1=C(C(=O)OCc2ccccc2)C(c2ccc(Cl)cc2Cl)NC(=O)N1CCCC(=O)O (centres undefined)	none
O=C(CSc1ncnc2sc3c(c12)CCCC3)NCc1ccc2c(c1)OCO2	none (no result: S1P4 antag, S1P4 ag, S1P3 antagonist)
Cc1ccc(C(=O)NCC#N)cc1	none
COc1ccc2cc1Oc1ccc(cc1)CC1c3c(cc(OC)c4c3Oc3cc5c(cc3O4)CCNC5C2)CCN1C (centres undefined)	none
CC(C)c1nc2ccccc2c2nn(CC(=O)N3CCCCC3C)c(=O)n12 (centres undefined)	none (no result: S1P4 antag, S1P4 ag, S1P3 antagonist)
Cn1c2ccccc2c2cc(C(=O)OCC(=O)N3CC(=O)Nc4ccccc43)sc21	EP2 antag 53.0
O=S1(=O)N=C(Nc2ccc(O)cc2)c2ccccc21	none
CC(=O)Nc1nnc(SCC(=O)c2ccc3c(c2)Cc2ccccc2-3)s1	EP2 modulator 60.8
COc1ccc2c(Cl)c(C(=O)N3CCC(C)CC3)sc2c1	none (no result: S1P4 antag, S1P4 ag, S1P3 antagonist)
CCn1c(=O)c(C(=O)NCc2ccc(OC)cc2)c(O)c2ccccc21	EP2 modulator 61.7
CC(C)(C)c1ccc(Cn2nnc3c(=O)[nH]c(C4CCN(C(=O)C5CCCCC5)CC4)nc32)cc1	EP2 modulator 71.5 (no result: S1P4 antag, S1P4 ag, S1P3 antagonist)
CCOC(=O)CCCCC(=O)c1[nH]c(=O)[nH]c1C[n+]1ccccc1	none
Fc1ccccc1C1c2[nH]c3ccccc3c2CCN1Cc1ccoc1 (centres undefined)	EP2 modulator 64.4
COc1ccccc1C1CN(c2ccccc2)N=C1c1cccs1 (centres undefined)	EP2 modulator 67.9 (no result: S1P3 antagonist)
CS(=O)(=O)N1CCCc2cc(C(O)CN3CCN(c4ccccn4)CC3)ccc21 (centres undefined)	none (no result: S1P4 antag, S1P4 ag, S1P3 antagonist)
Cc1ccc2c(c1)c1c3n2CCN(C(=O)CN2CCN(C)CC2)C3CCC1 (centres undefined)	none
CCn1c(=O)c(C(=O)NCc2ccc(OC)c(OC)c2)c(O)c2ccccc21	EP2 modulator 60.7!
COc1ccc(CCN(C)Cc2nc(-c3cnccn3)no2)cc1OC	none
C=Cn1c(C(=O)O)cc2c1CCCC2	none (no result: S1P4 antag, S1P4 ag, S1P3 antagonist)
CC(C)c1cc(C(F)(F)F)nc(NNc2nc(C(C)C)cc(C(F)(F)F)n2)n1	EP2 antag 47.9 (no result: S1P4 antag, S1P4 ag, S1P3 antagonist)
COC(=O)CSc1cc(SCC(=O)OC)c(C#N)c(SCC(=O)OC)c1	EP2 antag 54.9
CN1CCC[C@H]1c1cccnc1.O=C(O)c1ccccc1O.O=C([OH2+])c1ccccc1O.O=C([OH2+])c1ccccc1O.O=C([OH2+])c1ccccc1O.[Mn]	EP2 antag 41.9 (no result: S1P4 antag, S1P4 ag, S1P3 antagonist)
COc1cc(-c2nc(-c3cccnc3)no2)cc(OC)c1OC	none
COc1cccc(NC(=O)Nc2ccc3c(c2)N(C)C(=O)CS3)c1	EP2 antag 42.3 (no result: S1P3 antagonist)
O=S1(=O)OC(c2ccc(O)cc2)(c2ccc(O)cc2)c2ccccc21	EP2 antag 95.7 (no result: S1P4 antag, S1P4 ag, S1P3 antagonist)
O=C(/C=C/c1ccc(Br)cc1)c1ccc(NC(=O)c2ccco2)cc1	none
CN1CCN(CC(=O)N2CCn3c4c(c5cc(C6CCCCC6)ccc53)CCCC42)CC1 (centres undefined)	EP2 antag 91.4
CCn1c(SCC(=O)NCCc2ccccc2)nnc1-c1ccco1	none
c1ccc([P+](CC[P+](c2ccccc2)(c2ccccc2)c2ccccc2)(c2ccccc2)c2ccccc2)cc1	EP2 antag 45.1 (no result: S1P4 antag, S1P4 ag, S1P3 antagonist)
O=[N+]([O-])c1cc(/C=N\Nc2nc(-c3ccccc3)cs2)ccc1O	EP2 antag 47.8
COc1cc(C2Nc3c(Cl)cc(Cl)cc3C3C=CCC32)cc(OC)c1OC (centres undefined)	EP2 modulator 62.4 (no result: S1P4 antag, S1P4 ag, S1P3 antagonist)
CCCn1c(=O)c(C(=O)NCCc2ccc(OC)cc2)c(O)c2ccccc21	EP2 modulator 70.8 (no result: S1P4 antag, S1P4 ag, S1P3 antagonist)
O=C(Cc1cccs1)OCC(=O)c1ccco1	none
COc1ccc(-c2cc(-c3cc(F)ccc3O)[nH]n2)cc1OC	EP2 antag 66.4
CC(C)(C)C(=O)CN1C(=O)COc2ccccc21	none (no result: S1P4 antag, S1P4 ag, S1P3 antagonist)
Cc1ccc(-c2cc(N)c(=O)n(CC(=O)NC(C)(C)C)n2)o1	none (no result: S1P4 antag, S1P4 ag, S1P3 antagonist)
O=C(O)CCSc1nnc(-c2ccncc2)o1	none (no result: S1P4 antag, S1P4 ag, S1P3 antagonist)
COc1ccccc1-c1ocnc1C(=O)Nc1cc(-n2cccc2)ccc1C	none (no result: S1P4 antag, S1P4 ag, S1P3 antagonist)
COc1cc2c3cc1Oc1c(OC)c(OC)cc4c1[C@@H](Cc1ccc(O)c(c1)Oc1ccc(cc1)C[C@@H]3N(C)CC2)CN(C)C4	EP2 antag 48.3 (no result: S1P4 antag, S1P4 ag, S1P3 antagonist)
COc1ccc2[nH]c3c(=S)nc[nH]c3c2c1	EP2 modulator 62.0
COc1ccc(-c2cnnn2-c2ccc(N)cc2)cc1OC	none
COC(=O)[C@H]1[C@@H]2C[C@H]3c4[nH]c5ccccc5c4CCN3C[C@H]2CC[C@@H]1O	EP2 antag 41.2 (no result: S1P4 antag, S1P4 ag, S1P3 antagonist)
Cc1ccc2c(c1)N(CC(=O)OC(CC(C)C)C(=O)NC1CCCC1)C(=O)CO2 (centres undefined)	S1P3 antagonist 89.5
COc1ccc2cc1Oc1ccc(cc1)C[C@H]1c3c(cc(OC)c4c3Oc3cc5c(cc3O4)CCN[C@H]5C2)CCN1C	EP2 antag 46.9 (no result: S1P4 antag, S1P4 ag, S1P3 antagonist)
OC1c2cc(-c3ccccc3)cnc2Sc2nc(-c3ccncc3)nn21 (centres undefined)	none (no result: EP2 antag, S1P4 antag, S1P4 ag, S1P3 antagonist)
COc1ccc2c3c([nH]c2c1)[C@H]1C[C@@H]2[C@H](C[C@@H](O)[C@H](OC)[C@H]2C(=O)O)CN1CC3	EP2 antag 51.2 (no result: S1P4 antag, S1P4 ag, S1P3 antagonist)
COc1ccc(-n2c(CNc3ccc(Cl)cc3)n[nH]c2=S)cc1	none (no result: S1P4 antag, S1P4 ag, S1P3 antagonist)
O=C1CN(C(=O)COC(=O)c2ccccc2O)c2ccccc2N1	none
O=C(O)c1ccc(N/N=C/c2cn(Cc3ccccc3F)c3ccccc23)cc1	EP2 modulator 87.5
O=C(c1cc(-c2ccccn2)nc2ccc(Br)cc12)N1CCN(S(=O)(=O)c2ccccc2)CC1	none
CCC1C(=NO)C(CC)C(c2ccccc2)NC1c1ccccc1 (centres undefined)	EP2 modulator 62.7
